This passage reports fluorescence response and double positive results from PubChem BioAssay AID651707 (NMMLSC, 2012).

SMILES strings stand for the structures. Among all 2,300 compounds or so, about 170 (7.4%) were called active.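 The calls were made as follows: active = over 5% cells positive for green fluorescent reporter, or over 2% positive for both it and APC stain; inactive = the rest, inconclusive results apart.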 These entries were drawn from the full list.

This assay is described as follows: intrinsic compound fluorescence in ER-HoxA9 progenitors, confirmation, artefact control for AML myeloid differentiation project, cell-based, flow cytometry, GFP/APC, Cherry Pick01 (AID 651707).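 As to double positive: share of cells both GFP positive and bound by Mac1 APC antibody.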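 As to fluorescence response: range taken on the double positive population between DMSO and positive control.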 Conditions: no estrogen, GFP autofluorescence flow cytometry, stronger effect = higher value; double positive: measured here: double positive GFP/APC population; fluorescence response: vehicle wells 0%, positive control 100%. For orientation: A flow cytometer gives signals particle by particle.
Turning to `Cc1ccc(C)c(S(=O)(=O)N2CCN(c3ncnc4sccc34)CC2)c1`, the fluorescence response was 0% (inactive).
For `Cc1cccc(-n2c(SCC(=O)Nc3cccc(S(=O)(=O)NC4=NCCCCC4)c3)nc3ccccc3c2=O)c1C`, the fluorescence response is 0% (inactive).
For the compound `Cc1cc(C)c(S(=O)(=O)NCC2CCC(C(=O)NCc3ccc4c(c3)OCO4)CC2)c(C)c1` (configuration not stated), the fluorescence response was 0.2% (inactive).
Same read-out and setting: for `COc1ccc2nc(N3CCN(C(=O)c4ccc([N+](=O)[O-])o4)CC3)sc2c1` the value was 0% (inactive); for `CC(C)CNC(=O)COC(=O)/C=C/c1ccccc1[N+](=O)[O-]`, 0% (inactive); for `Cc1ccc(-n2nc3cc(C)c(NC(=O)c4cccnc4)cc3n2)cc1`, 4.7% (inactive).
`CC1(C)CC(=O)C2=C(C1)Nc1cc(C(=O)c3ccccc3)ccc1NC2c1ccccn1` (configuration not stated): the fluorescence response is 0.4% (inactive).
`Cc1ccc(C(=O)NC2CCCC(C)C2C)cc1S(=O)(=O)N1CCCCC1` (configuration not stated): the fluorescence response is 0% (inactive).
As for `CNc1nc(=O)n(C2CCCO2)cc1C` (configuration not stated), the fluorescence response is 0% (inactive).
On to `CN(C(=O)c1cccc([N+](=O)[O-])c1)c1ccccc1C(=O)NCc1ccccc1`, for which the fluorescence response was 0.4% (inactive).
As for `CCC1CCCCN1CCCNC(=O)Cn1nc(-c2ccccc2)ccc1=O` (configuration not stated), the fluorescence response is 0% (inactive).
As for `CCN(CC)CC(=O)c1c[nH]c2ccc(OC)cc12`, the fluorescence response is 0.3% (inactive).
Still for that read-out and setting: for `N#C/C(=C/c1ccc(N2CCCCC2)o1)C(=O)NCCc1c[nH]c2ccccc12` the value was 64.7% (active).
Consider `Cc1c(C(=O)OCC(=O)N(CCC#N)c2ccccc2)oc2c1ccc1ccccc12`, for which the fluorescence response was 0% (inactive).
In the case of `Cc1ccc(-c2nc(C#N)c(NCCCn3ccnc3)o2)cc1`, the fluorescence response is 0.3% (inactive).
For the compound `O=C(NCCN=C1NS(=O)(=O)c2ccccc21)c1ccc(S(=O)(=O)N2CCOCC2)cc1`, the fluorescence response is 4.3% (inactive).
Same read-out and setting: the result for `CCOC(=O)C1=C(CN2CCc3ccccc32)NC(=O)NC1c1cccc([N+](=O)[O-])c1` (configuration not stated) reads 0% (inactive); that for `Cc1ccc(OS(=O)Nc2cccc3nccnc23)cc1` (configuration not stated), 0% (inactive); that for `Cc1cc(NC(=O)CSc2nc(C(C)C)nc3sc4c(c23)CCC(C)C4)no1` (configuration not stated), 1.4% (inactive).
In the case of `COc1cccc(NC(=O)[C@H](Cc2c[nH]c3ccccc23)NC(=O)[C@@H]2Cc3ccccc3CN2)c1`, the fluorescence response is 0.6% (inactive).
Regarding `CC(=O)Nc1ccc(S(=O)(=O)Nc2ccc(N3CCOCC3)c(F)c2)cc1`, the double positive came out at 0.2% and the fluorescence response is 0.8% (inactive).
As for `Cn1c2ccccc2c2cc(/C=C(\NC(=O)c3ccccc3)C(=O)NCC(=O)O)ccc21`, the fluorescence response is 0% (inactive).
`CCOC(=O)c1c(-c2cccc(C)c2)csc1NC(=O)c1c(-c2ccccc2)noc1C`: the fluorescence response is 0% (inactive).
Consider `CCN(CC)c1ccc(/C=N/NC(=O)CNC(=O)c2cccs2)cc1`, for which the fluorescence response is 0% (inactive).
For `CCc1c(C)sc(NC(=O)c2cccs2)c1C(N)=O`, the fluorescence response is 0% (inactive).
Take `CCN(CC)C(=O)CSC(Nc1cccc(F)c1)=C(C#N)C#N`: the fluorescence response was 7.7% (active).
Take `CC1=C(C(N)=O)C(c2ccc3c(c2)OCO3)n2nc(-c3cccc(C)c3)nc2N1` (configuration not stated): the fluorescence response was 0% (inactive).
As for `CC(CNc1ccc([N+](=O)[O-])cc1)NC(=O)c1ccccc1Br` (configuration not stated), the fluorescence response was 0.4% (inactive).
As for `CC(=O)Nc1ccc(S(=O)(=O)Nc2ccc(N3CCCCC3)cc2)cc1`, the double positive is 10.5% and the fluorescence response is 10.5% (active).
Taken in the same sequence, the figures for `COc1ccc(-c2ccc(OC(=O)NC3CCS(=O)(=O)C3)cc2)cc1` (configuration not stated) were 0.4% and 0.7% (inactive).
Consider `CN1CCC(CN)(N2CCN(c3ccccc3)CC2)CC1`, for which the fluorescence response was 0.6% (inactive).
For the compound `Fc1cccc(Cl)c1CSc1ccc(-c2ccco2)nn1`, the double positive was 0.2% and the fluorescence response is 0.5% (inactive).
On to `Nc1ccc2nc3c(=O)[nH]c(=S)[nH]c3nc2c1`, for which the fluorescence response was 0% (inactive).
For `CNC[C@H]1Oc2c(NC(=O)C3CCCCC3)cccc2C(=O)N([C@H](C)CO)C[C@@H]1C`, the fluorescence response was 0% (inactive).
For `Cc1ccc2c(c1)c1ncn(Cc3ccc(F)cc3)c(=O)c1n2C`, the fluorescence response was 0% (inactive).
For the compound `CC(C)C(=O)N1CCN(c2nc(-c3ccccc3)c3c(c2C#N)CC(C)(C)OC3)CC1`, the fluorescence response was 0% (inactive).
In the case of `O[C@H]1C[C@H](c2ccc(Cl)cc2)N(Cc2cccs2)C[C@@H]1n1cc(C2CC2)nn1`, the fluorescence response is 0.5% (inactive).
Regarding `COC(=O)CN(c1cccc(C(C)=O)c1)S(C)(=O)=O`, the fluorescence response is 0% (inactive).
For `O=C(NCC1CCCCC1)NCC1CCCCC1`, the fluorescence response is 0.2% (inactive).
Take `CCOC(=O)C(C(=O)OCC)C(C#N)c1ccccc1` (configuration not stated): the fluorescence response was 0% (inactive).
On the same count and under the same terms, for `O=C(Cn1cc(-c2nnnn2-c2ccc(Cl)cc2)c(=O)c2ccccc21)c1ccccc1` the value was 0% (inactive); for `O=C1c2ccccc2C(=O)N1Cc1cc(-c2ccccc2Cl)no1`, 0% (inactive); for `COc1cccc(NC(=S)NCc2ccccn2)c1`, 0.3% (inactive).
As for `Cc1nn(-c2cc(Cl)ccc2N)c(=O)c2ccccc12`, the fluorescence response was 0% (inactive).
Same read-out and setting: for `O=C(Nc1ccccc1N1CCN(c2ccccc2)CC1)c1cccc(F)c1` the value was 0% (inactive).
On to `CSc1nnc(-c2ccncc2)n1CCCN1CCCC1=O`, for which the fluorescence response was 0% (inactive).
`Clc1ccc(-c2nnc(SCc3nc4ccccc4s3)o2)cc1`: the fluorescence response is 0% (inactive).
For the compound `O=C(CCCN1C(=O)CCC1=O)Nc1ccc(Cl)c(C(F)(F)F)c1`, the fluorescence response was 0% (inactive).
Still for that read-out and setting: for `COc1ccc(S(=O)(=O)N2CCC(C(=O)N3CCc4ccccc4C3)CC2)cc1OC` the value was 0% (inactive); for `CCOC(=O)c1c(-c2ccc(C)cc2)csc1/N=C(\C)C1=C(O)c2ccccc2C1=O`, 0% (inactive); for `C=CCNc1nnc(SCC(=O)N2CCCCC2)c2ccccc12`, 0.3% (inactive).
Still for that read-out and setting: the result for `O=S(=O)(NCc1cccnc1)c1ccc(Cl)nc1` reads 0.4% (inactive); that for `Cc1nc(C)c(-c2nnc(-c3cccc(S(=O)(=O)N(C)C)c3)o2)cc1C(=O)NN`, 0.7% (inactive).
For `COc1cc(/C=C(\C#N)c2nc3ccccc3[nH]2)ccc1O`, the fluorescence response is 36.7% (active).
In the case of `Cc1cc(C)n(C(=O)c2ccc(C)c(S(=O)(=O)N3CCOCC3)c2)n1`, the fluorescence response was 2.3% (inactive).
On the same count and under the same terms, for `COc1ccc(C2CC(c3cccc(OC)c3)=NN2c2ccc(S(N)(=O)=O)cc2)cc1` (configuration not stated) the value was 0.5% (inactive); for `Cc1cccc(OCC(O)CN2CCN(CCN3C(=O)c4cccc5cccc(c45)C3=O)CC2)c1C` (configuration not stated), 0% (inactive); for `COc1ccc(C(C(=O)NCc2ccccc2)n2c(=O)c(-c3ccccc3)nc3ccccc32)cc1` (configuration not stated), 0.7% (inactive).
In the case of `Cc1ccc(Nc2cc(C)nc3c(C)ccc([N+](=O)[O-])c23)cc1`, the fluorescence response was 6.7% (active).
With `COc1ccccc1CNC(=O)c1cc(-c2cc(Cl)ccc2C)n[nH]1`, the fluorescence response was 0% (inactive).
On the same count and under the same terms, the result for `Cc1cccc(C)c1NC(=O)CCS(=O)(=O)c1cccc2nsnc12` reads 0% (inactive); that for `COc1cc(/C=C2/SC(=S)N(Cc3ccccc3)C2=O)cc(OC)c1O`, 97.2% (active); that for `Nc1nc(Nc2ccccc2F)nc(NC2CCCCC2)c1[N+](=O)[O-]`, 0% (inactive).
`COc1ccccc1NC(=O)c1cc(Cl)nnc1Cl`: the fluorescence response was 0.6% (inactive).
`CN1OC(COC(=O)c2ccc(Cl)cc2)CC1c1ccccc1` (configuration not stated): the fluorescence response was 0.3% (inactive).
The same measure, in the same setting: for `COc1ccc(-c2nnc(SCC(=O)c3cccs3)o2)c(OC)c1` the value was 3.4% (inactive).
As to `Cc1ccc2nc(-c3ccccn3)cc(C(=O)Nc3ccc4c(c3)OCO4)c2c1`, the fluorescence response was 0% (inactive).
In the case of `O=c1oc2ccccc2cc1-c1csc(Nc2ccc(O)cc2)n1`, the fluorescence response was 55.3% (active).
As to `O=C(CN1CCN(C2CCCCC2)CC1)Nc1ccccc1N1CCCCC1`, the fluorescence response is 0% (inactive).
Still for that read-out and setting: for `CCCCSc1nc2c(c(=O)n1CC)SC(C)C2` (configuration not stated) the value was 0% (inactive); for `COc1cc(N=Cc2c(O)[nH]c3ccccc23)cc(OC)c1OC`, 0% (inactive); for `COCCCn1c(=O)/c(=C/c2ccccc2OC(C)C)s/c1=C(\C#N)C(=O)Nc1ccc(C(=O)O)cc1`, 0% (inactive).
Consider `CC(C)c1nc2ccc(C(=O)O)cc2[nH]1`, for which the double positive turned out to be 0.4% and the fluorescence response was 0.4% (inactive).
In the case of `CC#CC[N+](C)(C)CCCCCC`, the fluorescence response was 0% (inactive).
Turning to `Cc1nn(-c2ncccn2)c2c1C(=O)CC(C)(C)C2Br` (configuration not stated), the fluorescence response was 0% (inactive).
In the case of `O=C(CN1C(=O)NC(Cc2c[nH]c3ccccc23)C1=O)Nc1ccccc1C(F)(F)F` (configuration not stated), the fluorescence response is 0% (inactive).
`CC(=O)N1c2ccc(S(=O)(=O)N3CCCC(C(=O)Nc4cccc(F)c4)C3)cc2CC1C` (configuration not stated): the fluorescence response was 0% (inactive).
`Cc1ccc2c(c1)C1C[N+](C)(CC(=O)c3ccccc3)CCC1N2C(=O)c1ccccc1Cl` (configuration not stated): the fluorescence response is 0% (inactive).
In the case of `CC(C)CC(COCc1ccc(Cl)cc1)N1CCN(C(=O)c2ccc(C(F)(F)F)cc2)CCC1=O` (configuration not stated), the fluorescence response was 0% (inactive).
On the same count and under the same terms, the result for `CCOc1ccc(NC(=O)CSc2nc3c(c(=O)n2-c2ccccc2OC)SCC3)cc1` reads 0.5% (inactive); that for `CCOC(=O)CC(=O)CSc1nc(-c2ccccc2)cc(-c2ccc(Cl)cc2)c1C#N`, 0% (inactive); that for `COc1ccccc1N1CCN(C(=O)c2cc(-c3ccc(Br)cc3)on2)CC1`, 0.3% (inactive).
In the case of `O[C@H]1CN(Cc2cccs2)[C@@H](c2ccc(Cl)cc2)C[C@@H]1n1cc(C2CC2)nn1`, the fluorescence response is 0% (inactive).
As for `Cn1c(CNC(=O)c2ccccc2F)nnc1SCc1ccc(F)cc1`, the fluorescence response is 0% (inactive).
On the same count and under the same terms, for `O=C(Nc1cccc(-c2nc3ncccc3o2)c1)c1ccco1` the value was 0.2% (inactive).
As to `CCOc1ccc(C(=O)Nc2ccc(S(=O)(=O)NCC3CCCO3)cc2)cc1OCC` (configuration not stated), the fluorescence response is 0.3% (inactive).
On the same count and under the same terms, the result for `CC1CCCC(NC(=O)CN2CCN(Cc3ccc(Cl)cc3)C2=O)C1C` (configuration not stated) reads 0% (inactive).
Take `CN(C(=O)CSc1nnc(C2CC2)n1C)C1CCCc2ccccc21` (configuration not stated): the fluorescence response is 0% (inactive).
Take `COc1ccc(N(CC(=O)NC2CCCCCCC2)S(=O)(=O)c2c(C)nn(C)c2C)cc1`: the fluorescence response was 0% (inactive).
As for `CC(C)(C)OC(=O)CNC(=O)c1[nH]cnc1C(=O)N[C@@H](Cc1ccccc1)C(=O)OCc1ccccc1`, the fluorescence response is 0% (inactive).
For `N#CC1=C(N)Oc2c(sc3ccccc23)C1c1ccco1` (configuration not stated), the fluorescence response is 0% (inactive).
The same measure, in the same setting: the result for `C/C(=C\c1ccccc1)C1NC(=O)c2c(sc3c2CCCC3)N1` (configuration not stated) reads 0% (inactive); that for `CC(C)OC(=O)CN1C(=O)C(=O)c2ccccc21`, 0.5% (inactive).
`O=C(NC(=O)c1ccccc1)Nc1ccccc1O`: the fluorescence response is 1.3% (inactive).
`COc1ccc(C(=O)N(Cc2ccccc2)c2ccc(C)cc2)cc1S(=O)(=O)N1CCOCC1`: the fluorescence response is 1.5% (inactive).
Turning to `O=C(CN(c1ccccc1)S(=O)(=O)c1ccc(Cl)cc1)Nc1ccccc1C(=O)N1CCCC1`, the fluorescence response was 0% (inactive).
With `O=C(Nc1cccc2ncccc12)c1ccc(-c2ccc(Cl)cc2Cl)o1`, the fluorescence response is 0.6% (inactive).
As to `O=S(=O)(c1ccc(Br)cc1)c1nc(-c2ccccc2)oc1NCc1cccnc1`, the fluorescence response is 1.5% (inactive).
`Cc1cc(C)c(-c2csc(NC(=O)CCCc3nc4ccccc4c(=O)[nH]3)n2)c(C)c1`: the fluorescence response was 2.2% (inactive).
As for `CCc1noc(C)c1C(=O)Nc1nc(-c2ccccc2)cs1`, the fluorescence response is 1% (inactive).
Still for that read-out and setting: for `CCOC(=O)c1c(-c2ccccc2)oc2ccc(OCC(=O)NN)cc12` the value was 0% (inactive).
In the case of `CCCC(=O)Nc1c(O)c2ccccc2[nH]c1=O`, the fluorescence response was 0% (inactive).
